Compound activity from PubChem.
Only some compounds are listed: those with a hit (about 1.6% of all), similar ones and a draw of the others.
KCNQ2 inh – KCNQ2 (rat) channel inhibition; CHO-K1 KCNQ2, FluxOR thallium flux, 20 min; stronger effect = lower value; B-score at 10 µM; actives 1.1% (n = 310,000); AID 2156;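 active = fluorescence ratio B-score at most minus 3 library SDs, with starting brightness B-score within 2 library SDs, cut at about -5.5 in these data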
Target sequence (O88943 whole entry, looked up): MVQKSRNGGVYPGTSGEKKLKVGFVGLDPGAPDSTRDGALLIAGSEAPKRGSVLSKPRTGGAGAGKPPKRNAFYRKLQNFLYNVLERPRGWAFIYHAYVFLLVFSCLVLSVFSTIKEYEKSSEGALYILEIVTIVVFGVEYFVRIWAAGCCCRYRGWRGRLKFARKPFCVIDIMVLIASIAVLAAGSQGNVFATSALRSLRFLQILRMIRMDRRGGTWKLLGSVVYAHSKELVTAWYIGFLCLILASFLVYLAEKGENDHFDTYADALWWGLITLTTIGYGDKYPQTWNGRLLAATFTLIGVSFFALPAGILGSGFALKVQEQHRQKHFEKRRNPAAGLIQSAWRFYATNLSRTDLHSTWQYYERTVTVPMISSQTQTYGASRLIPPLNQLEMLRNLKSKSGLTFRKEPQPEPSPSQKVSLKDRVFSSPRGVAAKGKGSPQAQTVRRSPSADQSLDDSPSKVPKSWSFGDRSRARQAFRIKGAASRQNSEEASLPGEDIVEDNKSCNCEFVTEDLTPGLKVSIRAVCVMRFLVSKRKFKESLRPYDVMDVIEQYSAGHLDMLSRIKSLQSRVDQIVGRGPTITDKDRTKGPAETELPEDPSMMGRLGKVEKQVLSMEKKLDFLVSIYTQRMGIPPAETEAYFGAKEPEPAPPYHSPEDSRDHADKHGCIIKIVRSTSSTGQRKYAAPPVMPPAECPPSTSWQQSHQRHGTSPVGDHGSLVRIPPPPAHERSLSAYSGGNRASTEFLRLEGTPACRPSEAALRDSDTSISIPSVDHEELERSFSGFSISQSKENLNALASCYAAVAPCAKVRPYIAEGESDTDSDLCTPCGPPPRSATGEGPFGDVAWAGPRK
KCNQ2 enhance – potentiators of rat KCNQ2 potassium channel | O88943 | actives 0.54% (n = 310,000) | CHO-K1 KCNQ2, FluxOR thallium flux fluorescence; stronger effect = higher value | B-score at 10 µM | AID 2239;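 active = fluorescence ratio B-score at least 3 SD of library B-scores, with initial fluorescence B-score within 3 of them, cut at about 5.3 in these data; same plate scores as AID 2156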;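 also: B-score of peak minus minimum over baseline fluorescence ratio after K+ and Tl+ stimulus; positive B-score means potentiation of KCNQ2 with more thallium influx and brighter signal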
* marks the source's active call; other numbers are inactive results.

For CCN(CC)CCn1c(NCc2ccco2)nc2ccccc21 the results were KCNQ2 inh inactive and KCNQ2 enhance 0.5.
`NNC(=S)Nc1c(Br)cc(F)cc1Br` gave KCNQ2 inh inactive and KCNQ2 enhance 0.17.
C(=N\Nc1nc(N2CCCCCC2)nc(N2CCCCCC2)n1)/c1ccccc1 was read as KCNQ2 inh -5.8* and KCNQ2 enhance -5.8.
Screening COc1ccc(C(=O)NCC(c2ccco2)N2CCc3ccccc3C2)cc1 (configuration not stated) returned KCNQ2 inh inactive.
CC(CCc1ccccc1)NC(=O)Cc1ccccc1 (configuration not stated) was read as KCNQ2 inh inactive.
`O=C(NCc1ccc(F)cc1)c1c2c(nc3ccccc13)CCN(Cc1ccccc1)C2` gave KCNQ2 inh inactive.
For COc1cc2c(cc1OC)C(c1ccc(-c3ccccc3Cl)o1)=NCC2 the results were KCNQ2 inh -8.35* and KCNQ2 enhance -8.35.
For CCn1c(SCc2ccccc2)nc2ccccc2c1=O the results were KCNQ2 inh inactive and KCNQ2 enhance 8.22*.
Screening Cc1ccc(C)c(S(=O)(=O)N2CCN(C(=O)CSc3ccccc3)CC2)c1 returned KCNQ2 inh inactive and KCNQ2 enhance 0.25.
`Cc1c(CCOC(=O)CC23CC4CC(CC(C4)C2)C3)sc[n+]1Cc1ccccc1` gave KCNQ2 inh -5.6* and KCNQ2 enhance -5.6.
Screening Cc1ccc(NC(=O)/C(=C/c2cccc([N+](=O)[O-])c2)NC(=O)C2CCCCC2)cc1 returned KCNQ2 inh inactive and KCNQ2 enhance 0.49.
Oc1ccc(NCc2cccc(OCc3ccccc3)c2)cc1 was read as KCNQ2 inh inactive.
Screening CC1(C)Cc2ccccc2C(CSc2ccccc2C(=O)O)=N1 returned KCNQ2 inh -6.05* and KCNQ2 enhance -6.05.
For O=C(c1cnc(N2CCN(c3ccccn3)CC2)c2ccccc12)N1CCN(c2cccc(Cl)c2)CC1 the results were KCNQ2 inh -7.93* and KCNQ2 enhance -7.93.
COc1ccc(S(=O)(=O)N2CCCC2)cc1C(C)C was read as KCNQ2 inh -6.94* and KCNQ2 enhance -6.94.
CCc1ccc(NC(=O)CSc2nc3ccccc3c(=O)n2CCCC(=O)NCCCN2CCOCC2)cc1 was read as KCNQ2 inh inactive and KCNQ2 enhance 0.02.
CC(C)CCn1nnnc1CN1CCN(C(c2ccccc2)c2ccccc2)CC1 was read as KCNQ2 inh -5.73* and KCNQ2 enhance -5.73.
For CCN1C(c2ccccc2)C(C)C(=O)C(C)C1c1ccccc1 (configuration not stated) the results were KCNQ2 inh -8.45* and KCNQ2 enhance -8.45.
Cc1cccc(S(=O)(=O)N(CC(=O)Nc2ccccc2C)Cc2ccco2)c1 was read as KCNQ2 inh -5.84* and KCNQ2 enhance -5.84.
COC(=O)c1ccc(CNC(=O)C23CC4CC(CC(C4)C2)C3)cc1 was read as KCNQ2 inh inactive.
CC(C)c1ccc(C2CC(=O)c3cnc(N4CCc5ccccc5C4)nc3C2)cc1 (configuration not stated) was read as KCNQ2 inh inactive.
For O=C(COc1cc(F)ccc1[N+](=O)[O-])Nc1ccc(N2CCCCC2)cc1 the results were KCNQ2 inh inactive.
Screening Cc1cc(C)c2c(=O)n(CC(=O)NCCCN3CCOCC3)sc2n1 returned KCNQ2 inh inactive and KCNQ2 enhance 2.69.
For CC(C)(C)c1ccc(S(=O)(=O)/N=C2\C=C(NS(=O)(=O)c3ccccc3)C(=O)c3ccccc32)cc1 the results were KCNQ2 inh -6.06* and KCNQ2 enhance -6.06.
COc1ccccc1N=Nc1nc(-c2ccccc2)c(-c2ccccc2)[nH]1 was read as KCNQ2 inh inactive.
N=c1n(Cc2ccc(Cl)cc2)c2ccccc2n1CC(O)COc1ccccc1 (configuration not stated) was read as KCNQ2 inh inactive.
Cn1c(CNc2nc3ccccc3n2CCN2CCCCC2)nc2ccccc21 was read as KCNQ2 inh inactive.
`Cc1cc(C)nc(N2CCCC(C(=O)NCC(c3ccccc3)c3ccccc3)C2)n1` (configuration not stated) gave KCNQ2 inh inactive.
For COc1ccc(N2C3=C(CC4=C2CCCC4=O)C(=O)CCC3)cc1 the results were KCNQ2 inh inactive.
`c1ccc2c(Nc3ccc4c(c3)OCCO4)c3c(nc2c1)CCCC3` gave KCNQ2 inh inactive.
Screening O=C(CSc1nc2ccccc2s1)NC1CCCc2ccccc21 (configuration not stated) returned KCNQ2 inh inactive.
`CSC1=C(C#N)C(CC(C)C)C2=C(CCCC2=O)N1` (configuration not stated) gave KCNQ2 inh inactive and KCNQ2 enhance 1.44.
Screening CCc1ccccc1NC(=O)CCc1c(C)nn(-c2ccc(N3CCOCC3)nn2)c1C returned KCNQ2 inh inactive and KCNQ2 enhance 0.17.
`COc1ccc(C2=Nc3ccc(Br)cc3C(c3ccccc3)N2CC(=O)NN)cc1` (configuration not stated) gave KCNQ2 inh inactive and KCNQ2 enhance 7.81*.
CCOc1cc(N2CCOCC2)c(OCC)cc1NC(=O)COC(=O)CCn1c(C)csc1=O was read as KCNQ2 inh inactive and KCNQ2 enhance 1.99.
`CC(=O)Nc1ccc(S(=O)(=O)Nc2ccccc2N2CCOCC2)cc1Cl` gave KCNQ2 inh inactive.
CN(C)C(CNC(=O)CNC(=O)c1ccc2ccccc2c1)c1ccccc1 (configuration not stated) was read as KCNQ2 inh inactive.
Screening CCOc1ccc(N2C(=O)C3=C(C(c4ccc(Cl)cc4)=NCCN3)C2c2cccnc2)cc1 (configuration not stated) returned KCNQ2 inh inactive.
`CC(=O)c1c(C)[nH]c(C(=O)Nc2ccc(F)cc2F)c1C` gave KCNQ2 inh inactive.
Screening O=C(CN1CCN(C/C=C/c2ccccc2)CC1)NC(=O)NC1CCCCC1 returned KCNQ2 inh inactive and KCNQ2 enhance 0.51.
`Cn1c(=O)c2c(nc(Cl)n2CC(=O)NC2(C#N)CCCCC2)n(C)c1=O` gave KCNQ2 inh inactive and KCNQ2 enhance 0.13.
For CCc1ccc(NC(=S)N2CCNC(=O)C2CC(=O)OC)cc1 (configuration not stated) the results were KCNQ2 inh inactive and KCNQ2 enhance 0.24.
`CCC(C)n1c(=S)[nH]c2c(sc3ccc([N+](=O)[O-])cc32)c1=O` (configuration not stated) gave KCNQ2 inh inactive and KCNQ2 enhance 25.1*.
Screening C=CCn1c(NCc2ccccc2OC)nc2ccccc21 returned KCNQ2 inh inactive.
COc1ccccc1S(=O)(=O)Cc1ccc(C(=O)N2CCN(c3ccc(C)cc3)C(C)C2)o1 (configuration not stated) was read as KCNQ2 inh -6.57* and KCNQ2 enhance -6.57.
Screening COc1cccc(NC(=O)Nc2nnc(N3C(C)CCCC3C)s2)c1 (configuration not stated) returned KCNQ2 inh inactive and KCNQ2 enhance 0.14.
For CN(CCOc1ccc(Br)cc1)C(=O)CNC(=O)c1ccc2ccccc2c1 the results were KCNQ2 inh -6.45* and KCNQ2 enhance -6.45.
Screening CSc1ccccc1C(=O)N(C)C(c1ccccc1)c1ccccc1 returned KCNQ2 inh -5.71* and KCNQ2 enhance -5.71.
